Measured values taken from PubChem BioAssay AID1048 (The Scripps Research Institute Molecular Screening Center, 2008).
The campaign covered roughly 99,000 compounds. About 390 (0.39%) were called active. The list comes from a sample in which actives are over-represented; it also holds similar structures and randomly drawn compounds. A number with no mark means an inactive call. Cut-off read from the data, not from the text of the source: active = TR-FRET ratio above about 2000; inactive = the rest.

assay: TR-FRET detection interference compounds, artefact control for PPARgamma SRC-3 recruitment agonists, biochemical, TR-FRET ratio (AID 1048); details: TR-FRET artefact counter-screen, PPARgamma/SRC-3 format; at 8 µM; hits give high values

Going from `COCCN(C(=S)Nc1ccccc1OC)C1CCN(C(C)C)CC1` to `COc1ccccc1NC(=O)COC(=O)Cc1ccc(S(=O)(=O)N2CCCCC2)s1`, the TR-FRET ratio falls from 1690 to 1680.

Compared with `COc1ccc(OC)c(C(=O)c2ccc(C(=O)N3CCN(Cc4csc(C)n4)CC3)cc2)c1`, `Cc1ccc(Cl)cc1N1CCN(C(=O)c2cccc3c(=O)c(C)c(-c4ccccc4)oc23)CC1` is lower in TR-FRET ratio: 1600 for the first, 1350 for the second.

Compared with `COc1ccc(C)cc1NC(=O)Nc1ccccc1SC`, `O=C(NCCOc1ccccc1F)Nc1ccc(Br)cc1` is higher in TR-FRET ratio: 1480 for the first, 1530 for the second.

Compared with `O=C(NCc1ccccn1)c1cc(Br)ccc1Cl`, `O=C(Nc1ccncc1)c1cc(-c2ccccn2)nc2ccc(Br)cc12` is higher in TR-FRET ratio: 1620 for the first, 1720 for the second.

First: C/C(N)=C(/C#N)C(=O)COC(=O)c1cc(-c2ccccc2)nc2ccc(Br)cc12
Second: O=C(O)Cc1sc(-c2ccc(C(=O)O)cc2)nc1-c1ccccc1
The TR-FRET ratio of the first is lower: 1450 for the first, 1690 for the second.

Going from `Cc1ccc2nc(-c3cccc(Br)c3)cc(C(=O)Nn3cnnc3)c2c1` to `Cc1cccc(NC(=O)c2sc(-c3ccccc3)nc2-c2ccc([N+](=O)[O-])cc2)c1`, the TR-FRET ratio rises from 1410 to 1630.

First: O=C(Cc1c(F)cccc1Cl)Nc1ccc(-n2cnnn2)cc1
Second: Fc1ccccc1Cc1ccc(Cl)nn1
The TR-FRET ratio of the first is higher: 1510 for the first, 1250 for the second.

Going from `CCOc1ccc(CCNC(=O)CSc2cc(=O)n(C)c3ccc(Cl)cc23)cc1OCC` to `CCOc1ccc(NC(=O)CSc2nc3ccccc3c(=O)n2Cc2cccs2)cc1`, the TR-FRET ratio falls from 1800 to 1640.

Going from `CC(C)N(C(=O)Cn1cc(SCC(=O)N2CCCC2)c2ccccc21)C(C)C` to `CCOC(=O)c1c(NC(=O)CSc2cn(CC)c3ccccc23)sc2c1CCC2`, the TR-FRET ratio rises from 1440 to 1590.

Compared with `CC(C)NC(=O)c1ccc(Cl)cc1Cl`, `CC(NC(=O)COC(=O)c1ccc(Cl)cc1O)c1ccc(F)cc1` (stereo unspecified) is lower in TR-FRET ratio: 1730 for the first, 1480 for the second.

Going from `NC1=NC2(CCCCC2)N(c2ccc(F)cc2F)C(N)=N1` to `CSCC(=O)N1CCCC(C(=O)c2cc(F)ccc2F)C1` (stereo unspecified), the TR-FRET ratio falls from 1410 to 1400.

Compared with `COc1ccc2c(CC(=O)OCC(=O)Nc3ccccc3[N+](=O)[O-])coc2c1`, `COc1ccc2c(c1)C(SCC(=O)NCc1ccccc1)CC(C)(C)O2` (stereo unspecified) is lower in TR-FRET ratio: 1720 for the first, 1590 for the second.

Compared with `CCOc1ccc(NC(=O)c2cc(C)nc3ccccc23)cc1`, `CCOC(=O)c1ccc(NC(=O)c2cc(=O)[nH]c3ccccc23)cc1` is higher in TR-FRET ratio: 1470 for the first, 1550 for the second.

Compared with `Cn1nnnc1NCc1ccc(Cl)c(Cl)c1`, `C/C(=N\Nc1ncc(Cl)cc1Cl)c1cccs1` is lower in TR-FRET ratio: 1750 for the first, 1400 for the second.

Compared with `CCOC(=O)C1C(c2ccc(Cl)cc2)NC(=S)NC1(O)C(F)(F)F` (stereo unspecified), `CC(C)(C)NC(=O)COC(=O)c1cc(Cl)ccc1[N+](=O)[O-]` is lower in TR-FRET ratio: 1580 for the first, 1550 for the second.

Compared with `CC(C)CNC(=O)C(=O)Nc1ccc(N(C)C)cc1`, `CCCN(CC(=O)Nc1ccc(C(N)=O)cc1)CC(=O)Nc1ccccc1C` is lower in TR-FRET ratio: 1510 for the first, 1400 for the second.

First: CCCOc1ccc(N/C=C/C(=O)C(C)(C)C)cc1
Second: CCCCOc1ccc(N(CC(=O)NC(C)C)C(=O)CCC(=O)Nc2ccccn2)cc1
The TR-FRET ratio of the first is lower: 1370 for the first, 1760 for the second.

Compared with `COc1ccc(CC(NC(C)=O)C(=O)NC2CCN(C(=O)C3CC3)CC2)cc1OC` (stereo unspecified), `COc1ccc(CCNC(=O)COC(=O)C2CCCCC2)cc1` is lower in TR-FRET ratio: 1430 for the first, 1330 for the second.

Going from `CC1COc2ccccc2N1C(=O)c1cccnc1Cl` (stereo unspecified) to `CN1/C(=C\C(=O)c2cccnc2Cl)C(C)(C)c2ccccc21`, the TR-FRET ratio falls from 1670 to 1630.

First: COc1ccc(C(=O)NNC(=O)c2cc(C)[nH]n2)cc1
Second: O=C(NNC(=O)c1cc2c(s1)CCCC2)c1ccccc1
The TR-FRET ratio of the first is lower: 1480 for the first, 1550 for the second.

Compared with `O=C(O)Cc1ccc(-c2ccccc2)cc1`, `CC/C(Cc1ccccc1)=N/NC(=O)CCn1nnc2ccccc21` is higher in TR-FRET ratio: 1600 for the first, 1860 for the second.

First: CN(C)/N=C/c1cn(-c2ccccc2)nc1-c1cccnc1
Second: CN(CCc1cnn(C)c1)Cc1cn(C)nc1-c1ccccc1F
The TR-FRET ratio of the first is higher: 1610 for the first, 1360 for the second.

Compared with `CCc1nnc(NC(=O)CSc2nnnn2-c2cccc(C(C)=O)c2)s1`, `CC1Cc2ccccc2N1C(=O)CSc1nnc(C2CC2)n1C` (stereo unspecified) is higher in TR-FRET ratio: 1550 for the first, 1630 for the second.

First: Cc1ccc2c(c1)C1CN(C)CCC1N2C(=S)Nc1ccc(Cl)cc1Cl (stereo unspecified)
Second: COn1c(-c2ccc(Cl)cc2Cl)nc2ncccc21
The TR-FRET ratio of the first is lower: 1610 for the first, 1970 for the second.

First: CCN(CC)CCNc1nc(-c2ccc(OC(F)F)cc2)c(C)s1
Second: COc1cc(CN(C)Cc2nc3cc(C(F)(F)F)ccc3c(=O)[nH]2)ccc1OC(F)F
The TR-FRET ratio of the first is higher: 1480 for the first, 1340 for the second.

Compared with `Cc1cccc2nc(CSc3nc4[nH]ncc4c(=O)n3-c3cccc(Cl)c3)cc(=O)n12`, `O=c1c2sccc2nc(SCc2cc(=O)n3ccccc3n2)n1-c1ccc(Br)cc1` is higher in TR-FRET ratio: 1540 for the first, 1730 for the second.

Going from `COc1ccc2cc(CCl)c(Cl)nc2c1` to `COCCn1c(=O)[nH]c(=O)c2cc(C(=O)c3cc(OC)ccc3O)cnc21`, the TR-FRET ratio falls from 1710 to 1460.

Going from `CCN(CC)c1ccc(C(=O)N/N=C/c2ccc(N3CCOCC3)cc2)cc1` to `C(=N/Nc1cc(N2CCOCC2)nc(N2CCOCC2)n1)/c1ccccc1`, the TR-FRET ratio falls from 1580 to 1290.

Going from `CC1Cc2ccccc2N1C(=O)CSc1nnc(-c2ccc(S(=O)(=O)N3CCCC3)cc2)n1C` (stereo unspecified) to `CN1CCN(S(=O)(=O)c2cccc(C(=O)O)c2)CC1`, the TR-FRET ratio falls from 1610 to 1540.

Compared with `CCOC(=O)c1c(NC(=S)Nc2ccccc2C)sc2c1CCC2`, `CCC(=O)Nc1sc(C(=O)Nc2ccccc2)c(C)c1C(=O)OC` is lower in TR-FRET ratio: 1790 for the first, 1430 for the second.

First: Cc1ccc(S(=O)(=O)NCCC(=O)Nc2ccc(C)c(Cl)c2)cc1C
Second: CC(=O)Nc1ccc(Nc2nc3c(S(=O)(=O)c4ccc(C)c(C)c4)nnn3c3ccccc23)cc1
The TR-FRET ratio of the first is higher: 1640 for the first, 1560 for the second.

Going from `CCc1cc(CNC(=O)CC2C(=O)NCCN2CC2CCCCC2)on1` (stereo unspecified) to `CC(C)c1nc(CNC(=O)CC2C(=O)NCCN2Cc2ccoc2)cs1` (stereo unspecified), the TR-FRET ratio falls from 1630 to 1610.

Going from `CC1=CC=CN2C1=NC(=O)CC2(C)C(=O)N(CC(=O)NC1CCCC1)c1ccccc1C` (stereo unspecified) to `O=C(NCc1ccc(F)cc1)C(c1ccccc1)N(C(=O)c1csnn1)C1CC1` (stereo unspecified), the TR-FRET ratio rises from 1450 to 1460.

Going from `CN(Cc1ccccn1)Cc1nc(-c2ccc(Cl)cc2)no1` to `O=[N+]([O-])c1ccccc1SNc1ccccn1`, the TR-FRET ratio rises from 1430 to 1510.

First: CC1(C)CC(=O)C(C2c3ccccc3S(=O)(=O)c3ccccc32)C(=O)C1
Second: O=C(O)c1ccc2c3c(cccc13)C(=O)N(OS(=O)(=O)c1ccccc1)C2=O
The TR-FRET ratio of the first is higher: 1570 for the first, 1490 for the second.

Compared with `COc1cccc(NC(=O)CC(c2ccc(OC(C)C)cc2)c2ccccc2OC)c1` (stereo unspecified), `COc1ccc(C2CC(c3cccs3)=NN2C(=O)COC(=O)c2cc3ccccc3cc2O)cc1OC` (stereo unspecified) is higher in TR-FRET ratio: 1470 for the first, 1600 for the second.

First: O=S1(=O)CC/C(=N\Nc2ccc(F)cc2)c2ccsc21
Second: Cc1ccc(NC(=O)NNC(=O)c2sccc2-n2cccc2)cc1
The TR-FRET ratio of the first is higher: 1680 for the first, 1310 for the second.

First: Cc1c(Cl)c([N+](=O)[O-])nn1CC(=O)NCC1CCCO1 (stereo unspecified)
Second: Cc1ccc(C(=O)N/C(=C/c2cccs2)C(=O)NCC2CCCO2)cc1 (stereo unspecified)
The TR-FRET ratio of the first is higher: 1690 for the first, 1510 for the second.

First: Cc1cccc(Nc2nc3c(S(=O)(=O)c4ccccc4)nnn3c3ccccc23)c1C
Second: O=C(CCC(=O)NNc1nc2ccccc2c2nc(-c3ccccc3)nn12)NCCCN1CCCC1=O
The TR-FRET ratio of the first is lower: 1540 for the first, 1570 for the second.

Compared with `CCc1nccn1S(=O)(=O)c1cccc([N+](=O)[O-])c1`, `Cc1ccc(S(=O)(=O)N(C)c2ccc(OCC(=O)NC3=NCCS3)cc2)cc1` is lower in TR-FRET ratio: 1700 for the first, 1460 for the second.

Compared with `O=C(N/N=C/c1ccccn1)C12CC3CC(CC(C3)C1)C2`, `CC(C)(C)C1CCC(C(=O)Nc2cccnc2)CC1` (stereo unspecified) is lower in TR-FRET ratio: 1520 for the first, 1510 for the second.

First: CCOC(=O)c1sc(NC(=O)COc2ncnc3ccccc23)c(C(=O)OCC)c1C
Second: O=C(CC1SC(=Nc2ccccc2F)N(CCN2CCOCC2)C1=O)Nc1ccc(F)cc1F (stereo unspecified)
The TR-FRET ratio of the first is lower: 1650 for the first, 1720 for the second.

In the case of `O=C(NCc1cccs1)c1cc(-c2ccccn2)nc2ccc(Br)cc12`, the TR-FRET ratio is reported as 2270 (active).
With `Cc1ccc(-c2cc(C(=O)NCc3cn(C)nc3C)c3cc(Br)ccc3n2)cc1` the TR-FRET ratio was 3150 (active).
For `Cn1c(=O)cc(SCC(=O)N2CCCC2)c2cc(Cl)ccc21`, the TR-FRET ratio was 3460 (active).
In the case of `CCOc1ccc(NC(=O)CSc2ncnc3c2sc2ccccc23)cc1`, the TR-FRET ratio is reported as 3140 (active).
With `CN(C)c1ccc(N/C=C/C(=O)C(F)(F)F)cc1` the TR-FRET ratio was 2070 (active).
For `O=C(O)Cc1sc(-c2ccccc2)nc1-c1cccs1`, the TR-FRET ratio was 2530 (active).
In the case of `CCc1ccc(-n2c(SCc3cc(=O)n4cc(Br)ccc4n3)nc3[nH]ncc3c2=O)cc1`, the TR-FRET ratio is reported as 2480 (active).
With `CN(C)c1ccc(/C=N/Nc2cc(N3CCOCC3)nc(N3CCOCC3)n2)cc1` the TR-FRET ratio was 2070 (active).
For `CCOC(=O)c1c(NC(=O)C(C)Sc2c[nH]c3ccccc23)sc2c1CCC2` (stereo unspecified), the TR-FRET ratio was 3480 (active).
In the case of `Cc1ccc(-c2nc(-c3cccnc3)sc2CC(=O)Nc2ccc(C)c(Cl)c2)cc1`, the TR-FRET ratio is reported as 3550 (active).
With `COCCCNc1nc2c(-c3cccc(C(F)(F)F)c3)nnn2c2ccccc12` the TR-FRET ratio was 2690 (active).
In the case of `CCOC(=O)c1c(NC(=O)CNC2CCCc3ccccc32)sc(C(N)=O)c1C` (stereo unspecified), the TR-FRET ratio is reported as 2120 (active).
